Laboratory results from paper PMC5540273 (PLoS ONE, 2017).

Legend:
Conditions in all cases: concentration: 1 μM, replicates: in singlicate; n = 1
CDK4-cyclinD1 = test system: CDK4-cyclinD1
CDK4-cyclinD3 = test system: CDK4-cyclinD3
CDK4 = test system: CDK4
CDK5 = test system: CDK5
CDK7 = test system: CDK7
CDK8 = test system: CDK8
CDK9 = test system: CDK9
CDKL1 = test system: CDKL1
CDKL2 = test system: CDKL2
CDKL3 = test system: CDKL3
CDKL5 = test system: CDKL5
CHEK1 = test system: CHEK1
CHEK2 = test system: CHEK2
CIT = test system: CIT
CLK1 = test system: CLK1
CLK2 = test system: CLK2
CLK3 = test system: CLK3
CLK4 = test system: CLK4
CSF1R-autoinhibited = test system: CSF1R-autoinhibited
CSF1R = test system: CSF1R
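Note: KINOMEscan kinase panel screen.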

SMILES	%Inh (CDK4-cyclinD1) [%]	%Inh (CDK4-cyclinD3) [%]	%Inh (CDK4) [%]	%Inh (CDK5) [%]	%Inh (CDK7) [%]	%Inh (CDK8) [%]	%Inh (CDK9) [%]	%Inh (CDKL1) [%]	%Inh (CDKL2) [%]	%Inh (CDKL3) [%]	%Inh (CDKL5) [%]	%Inh (CHEK1) [%]	%Inh (CHEK2) [%]	%Inh (CIT) [%]	%Inh (CLK1) [%]	%Inh (CLK2) [%]	%Inh (CLK3) [%]	%Inh (CLK4) [%]	%Inh (CSF1R-autoinhibited) [%]	%Inh (CSF1R) [%]
CNC(=O)c1ccc(C)c(-n2c(C)cc(OCc3ccc(F)cc3F)c(Br)c2=O)c1	0	0	0	0	4	4	0	91.9	3	25	0	0	0	0	11	0	0	0	0	0
COc1ccc(CSc2nnc(-c3ccc4ncsc4c3)o2)cc1C(F)(F)F	0	0	0	2	0	15	0	0	0	0	8	1	17	9	90.5	39	0	83	0	1
O=C(Nc1n[nH]c2cc(-c3ccsc3)ccc12)C1CC1 [SB-732932]	14	0	86	14	21	0	17	10	94.7	36	17	0	0	0	2	21	0	7	16	16
COc1ccc(CSc2nnc(-c3ccc4nccn4c3)o2)cc1C(F)(F)F	7	13	0	10	13	21	0	21	7	18	16	23	17	14	97.1	91.9	12	90.3	6	17
CNc1cc(-c2ccc3c(N)n[nH]c3c2)nc(N)n1 [GSK2224810]	3	0	18	0	2	26	0	17	0	0	0	0	84	9	90.2	80	18	89	5	3
CC(C)c1ccc(O)cc1Nc1ccnc2ccc(C(F)(F)F)cc12 [GW482059]	85	0	0	0	0	25	0	0	5	0	0	14	0	25	14	4	0	32	0	0
CC(=O)c1cccc(NC(=O)NC2CCN(c3ccnc(Nc4ccc(F)cc4)n3)C2)c1 (centres unmarked) [GSK1379710]	0	0	38	0	7	76	17	27	59	0	0	10	33	29	24	3	14	0	33	18
Nc1ncnc2occ(-c3ccc4c(c3)CCN4C(=O)Cc3cc(F)ccc3F)c12 [GSK2645446]	0	0	18	0	0	79	0	17	0	0	0	0	21	0	27	0	0	0	0	17
CSc1ccc(-c2nc3n(c2-c2ccncc2)CCC3)cc1 [SKF-105561]	0	0	27	0	0	0	0	7	0	0	6	0	0	11	5	0	13	3	3	40
Cc1ccccc1Cn1ccn2c(=O)cc(N3CCOCC3)nc12 [GSK2269905]	0	0	0	0	0	0	0	12	15	0	3	0	0	3	48	0	28	30	0	26
COc1ccc(Nc2nccc(-c3ccc(NC(=O)c4cc5cc(F)ccc5[nH]4)cc3)n2)cc1 [GSK1229496]	0	0	39	0	0	20	0	0	0	0	0	100	26	0	5	0	19	18	15	0
O=c1cc(N2CCOCC2)nc2n(Cc3cccc(Cl)c3Cl)c3ccccc3n12 [GSK2299009]	0	0	31	16	0	0	6	15	14	0	7	3	0	21	27	2	1	8	0	28
Fc1ccc(-c2nc3n(c2-c2ccncc2)CCS3)cc1 [GI98581]	0	0	31	6	0	19	0	2	4	0	0	0	0	92.9	28	0	0	9	0	0
COc1ccc(Nc2nccc(N3CCC(NC(=O)C(C)c4ccc(Cl)cc4)C3)n2)cc1 (centres unmarked) [GSK1379735]	0	0	23	0	0	35	0	100	29	0	9	26	0	26	16	13	0	8	8	27
Cn1cncc1-c1cc2c(Nc3ccc(OCc4ccccc4)cc3)ncnc2cn1 [GW281179]	0	4	0	0	0	17	0	100	21	0	1	2	0	6	17	0	0	14	0	0
CNc1nc(-c2ccc3c(N)n[nH]c3c2)cc(N2C[C@@H](C(=O)NC3CCCCC3)OC[C@H]2C)n1 [GSK2375584]	3	7	100	0	3	45	0	13	0	0	1	7	27	0	21	0	0	20	37	2
Cc1cnc(N)c(/C=C/c2cncc(C(=O)NCCc3ccc(Cl)cc3Cl)c2)c1.Cl [GSK190937]	0	0	16	0	0	88	0	0	15	0	9	0	26	31	38	48	0	57	6	25
COc1ccc(Nc2nccc(NCCNC(=O)Nc3cc(C)ccc3C)n2)cc1 [GSK1379899]	0	0	3	0	0	13	0	0	21	0	5	5	86	7	23	0	6	57	0	0
COc1cccc(NC(=O)Nc2ccc(C)c(-c3ccc(C(=O)Nc4ccncc4)cc3)c2)c1 [GSK1398474]	0	0	37	0	0	0	0	51	18	0	0	7	0	94.8	29	0	65	5	0	86
